CYP2C9 inhib: human CYP2C9 inhibition. P11712. CYP2C9 Supersomes, luciferin-H conversion, luminescence. inhibition, % at 5 µM. actives 20% (n = 96,000). AID 777;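 active = blocking of liver enzyme CYP2C9 beyond about 50% at 5 µM, limit read from the data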
CYP2C19 act: activators of human cytochrome P450 2C19; recombinant CYP2C19, luciferin-H EGE luminescence; active compounds read high; 0 = fully inhibited enzyme, 1 = untreated enzyme; P33261; activation factor at 5 µM; 96,000 tested, under 10 active;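 active = activation factor of at least 2 at 5 µM in the primary screen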;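 also: 0 = wells with 2.5 mM tranylcypromine and 1 = vehicle-only wells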
Target sequence (P33261 whole entry, looked up): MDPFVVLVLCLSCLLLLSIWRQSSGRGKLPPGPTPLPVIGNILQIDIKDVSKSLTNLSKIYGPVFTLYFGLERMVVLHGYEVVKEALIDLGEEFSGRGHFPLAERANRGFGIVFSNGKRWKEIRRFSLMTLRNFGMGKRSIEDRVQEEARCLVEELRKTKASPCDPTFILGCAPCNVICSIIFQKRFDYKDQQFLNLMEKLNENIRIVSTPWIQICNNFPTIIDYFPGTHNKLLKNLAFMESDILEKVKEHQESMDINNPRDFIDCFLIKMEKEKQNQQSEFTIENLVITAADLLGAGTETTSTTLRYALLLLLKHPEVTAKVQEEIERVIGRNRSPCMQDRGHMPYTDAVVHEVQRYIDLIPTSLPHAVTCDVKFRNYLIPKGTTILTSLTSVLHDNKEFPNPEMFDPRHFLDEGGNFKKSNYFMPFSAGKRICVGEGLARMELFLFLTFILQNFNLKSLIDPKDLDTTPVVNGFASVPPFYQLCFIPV
Measles CPE: protection of cells from measles virus. Measles virus-infected cells, CPE protection, absorbance. actives 1.5% (n = 140,000). AID 841. protection (pct of control), % at 4 µM; in the data active = protection mostly above about 24%, no sharp cut-off; inactive = mostly below about 26%
CYP2C19 inhib: human CYP2C19 inhibition; P33261; actives 21% (n = 96,000); AID 778; inhibition, % at 5 µM; CYP2C19 Supersomes, luciferin-H EGE luminescence, 30 min;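 active = CYP2C19 inhibition above a set limit at 5 µM in the primary screen, cut at about 50% in these data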;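 also: plate controls were negative control wells for no effect and 2.5 mM tranylcypromine positive control for full effect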
CYP2C9 act: CYP2C9 (human) activation | recombinant CYP2C9, luciferin-H conversion, luminescence; active compounds read high; factor 1 = untreated enzyme, 0 = blocked | AID 1024 | actives 1.4% (n = 96,000) | activation factor at 5 µM | P11712;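 active = activation factor of 2 or more for CYP2C9 at a 5 µM dose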;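 also: 0 = sulfaphenazole-blocked wells and 1 = vehicle-only wells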
Numbers without * were called inactive; · = not tested or not shown. Hits are enriched below; roughly 22% of the tested compounds scored in any of these assays.

SMILES | CYP2C9 inhib | CYP2C19 act | Measles CPE | CYP2C19 inhib | CYP2C9 act
CCOC(=O)CCNC(=O)Nc1ccc2nc(C)n(Cc3ccc(Cl)cc3)c(=O)c2c1 | 71* | 0.5 | 38* | 48 | 0.3
CCn1nc(C)c(NS(=O)(=O)c2ccc(C)cc2)c1C | · | · | 6 | · | ·
CCCCNC1=C(Br)C(=O)CC(C)(C)C1 | 2 | 0.2 | 11 | 82* | 1
CC1CCN(S(=O)(=O)c2ccc3c(c2)oc(=O)n3CC(=O)N2c3ccccc3CC2C)CC1 (centres undefined) | 42 | 0.5 | 3 | 46 | 0.6
COc1ccc(NC(=S)Nc2ccccc2F)c(OC)c1 | -14 | 0.5 | 22 | 47 | 1.1
COc1ccc(-c2nc(C#N)c(NCC3CCCO3)o2)cc1OC (centres undefined) | 71* | 0.3 | 22 | 67* | 0.3
O=C(Nc1ccccc1C(=O)OCC(=O)N1CCc2ccccc2C1)c1ccco1 | 87* | 0.3 | 17 | 65* | 0.1
CCOc1ccc(-c2nn3c(-c4ccccc4)nnc3s2)cc1 | 24 | 0.7 | 3 | 29 | 0.8
CSc1ccccc1NC(=O)COc1ccc(Cl)cc1C | · | · | 18 | · | ·
Cc1ccc(C(=O)/C=C/Nc2cccc([N+](=O)[O-])c2)o1 | · | · | 9 | · | ·
O=C(CN1C(=O)c2ccccc2S1(=O)=O)NC1CCCCCC1 | 12 | 0.3 | 2 | 66* | 0.9
O=C(Nc1ccc(Cn2cccn2)cc1)c1ccc(COc2cccc(Br)c2)cc1 | 83* | 0.4 | 4 | 57* | 0.2
CCOC(=O)Cn1c(=NC(=O)c2nc3ccccc3s2)sc2cc(S(N)(=O)=O)ccc21 | · | · | 3 | · | ·
CCC(C)(C)NC(=O)C(c1ccco1)N(C(=O)CNC(=O)c1cccs1)c1cccnc1 (centres undefined) | · | · | 4 | · | ·
COc1ccccc1-c1noc(-c2ccco2)n1 | -5 | 0.5 | 19 | 50 | 1.1
CCc1nn(C(C)C(=O)NCCN2CCN(c3cccc(C)c3C)CC2)c(=O)c2cc3occc3n12 (centres undefined) | -57 | 0.6 | 0 | 38 | 1.6
COc1ccc(C2CC(=O)N3C(=C2C#N)SCC3(O)c2ccccc2)cc1 (centres undefined) | 100* | 0.2 | 4 | 84* | 0
CC1(C)CC(=O)C2=C(C1)OC(N)=C(C#N)C2c1ccccc1 (centres undefined) | 36 | 0.3 | 1 | 73* | 0.6
CC(C)(C)C(=O)Nc1nnc(SCc2ccc(F)cc2)s1 | 78* | 0.3 | 5 | 68* | 0.2
CCOC(=O)c1c(NC(=O)CSc2nnc(CNC(=O)c3ccco3)n2C)sc2c1CCC2 | 70* | 1 | 19 | 2 | 0.3
O=C(CCCn1c(SCC(=O)NC2CCCCC2)nc2ccccc2c1=O)NCC1CCCO1 (centres undefined) | 65* | 0.6 | 7 | 36 | 0.4
COc1cc(C)c(S(=O)(=O)n2ccc(C)n2)cc1C | -65 | 0.2 | 1 | 83* | 1.6
CC(C)C(C(=O)Nc1ccc2c(c1)OCCO2)N1C(=O)c2ccccc2C1=O (centres undefined) | 49 | 0.8 | 24 | 22 | 0.5
COc1ccc(CCNc2oc(-c3ccccc3OC)nc2C#N)cc1 | 60* | 0.1 | 5 | 92* | 0.4
Cc1[nH]nc(-c2ccc(O)c(C)c2O)c1Oc1ccccc1 | 100* | 0 | 4 | 100* | 0
SMILES | CYP2C9 inhib | CYP2C19 act | Measles CPE | CYP2C19 inhib | CYP2C9 act
O=C(Cn1c(=O)sc2ccccc21)NCc1ccco1 | -340 | 0.3 | 14 | 72* | 4.4*
CC(=O)c1sc(NC(=O)C(C)(C)C)nc1C | · | · | 21 | · | ·
CCN1C(=O)c2cccc3c(NC(=O)c4ccc(OC)c(OC)c4)ccc1c23 | 66* | 0.4 | 18 | 56* | 0.3
CCN1CCCC1CNC(=O)Cn1cnc2sc(C)c(S(=O)(=O)N3CCC(C)CC3)c2c1=O (centres undefined) | · | · | 5 | · | ·
CC(NC(=O)COc1ccc(Br)cc1)C(=O)O (centres undefined) | 14 | 0.9 | 23 | 14 | 0.9
Cc1ccc(C(=O)Nc2cnc3sc(C)nn3c2=O)cc1 | -11 | 1.2 | 8 | -16 | 1.1
Cc1ccc(C(C)C)c(OCCCN(C)Cc2ccccc2)c1 | · | · | 16 | · | ·
Cc1ccc(N2CC(c3nc4ccccc4[nH]3)CC2=O)c(C)c1 (centres undefined) | · | · | 10 | · | ·
C=CCN=C(NC#N)SCC(=O)NC(C)(C)C | -19 | 0.9 | 9 | 5 | 1.2
CC(C)CNS(=O)(=O)c1ccc(CCC(=O)Nc2cc(Cl)ccc2Oc2ccccc2)cc1 | 73* | 0.5 | 2 | 45 | 0.3
COc1ccc(-c2nc(SCC(=O)Nc3cc(C)on3)n[nH]2)cc1 | 89* | 0.8 | 9 | 22 | 0.1
O=C(c1ccco1)N1CCN(C(c2ccccc2Cl)c2nnnn2Cc2cccs2)CC1 (centres undefined) | 92* | 0.1 | 5 | 89* | 0.1
Cc1ccc(OCCn2cc(C(=S)N3CCCC3)c3ccccc32)cc1C | 63* | 0.3 | 38 | 67* | 0.4
CCOC(=O)N1CCC(N2Cc3cccc(C(=O)NC(C)c4ccc5c(c4)OCCO5)c3C2=O)CC1 (centres undefined) | 98* | 0.2 | 6 | 82* | 0
O=C(O)CN1CCN(Cc2ccccc2)C1=O | · | · | 3 | · | ·
CCCS(=O)(=O)N1CCN(C(=O)c2cc(OC)cc(OC)c2)CC1 | 11 | 0.3 | 5 | 71* | 0.9
CC(=O)Nc1ccc(-c2csc(NC(=O)C3CCN(S(=O)(=O)c4cccs4)CC3)n2)cc1 | · | · | 68* | · | ·
Cc1c(S(=O)(=O)Nc2cccc(Cl)c2)c(=O)n(C)c(=O)n1C | 15 | 0.5 | 20 | 51* | 0.8
CCN(CC)S(=O)(=O)c1ccc(Cl)c(C(=O)Nc2ccc(Cl)cc2[N+](=O)[O-])c1 | · | · | 5 | · | ·
COCc1cc(C)nc(OCC(=O)N/N=C\c2cc(C)n(-c3cccc(C(F)(F)F)c3)c2C)c1C#N | 65* | 0.7 | 9 | 34 | 0.3
Cc1nc2c(c3c1[nH]c1ccccc13)C(=O)CC(C)(C)C2 | -183 | 0.6 | 12 | 39 | 2.8*
COc1ccc(NC(=O)CCNS(=O)(=O)c2ccc3c(c2)c(=O)n(C)c(=O)n3C)c(OC)c1 | · | · | 19 | · | ·
O=C(/C=C/c1ccccc1)NC(NC(=S)Nc1cccc(O)c1)C(Cl)(Cl)Cl (centres undefined) | · | · | 13 | · | ·
CC(O)c1n(C)c(Cl)c[n+]1C (centres undefined) | -21 | 1 | 17 | -3 | 1.2
O=C(Nc1ccccc1)c1ccc(S(=O)(=O)N2CCOCC2)cc1 | 13 | 0.9 | 14 | 7 | 0.9
SMILES | CYP2C9 inhib | CYP2C19 act | Measles CPE | CYP2C19 inhib | CYP2C9 act
Cc1ccc2[nH]c(=O)c3cc(C(=O)N(CCCOC(C)C)Cc4ccco4)sc3c2c1 | 58* | 0.6 | 2 | 37 | 0.4
CC(C)=CCSc1nnc([C@@H](NC(=O)OC(C)(C)C)C(C)C)o1 | 44 | 0.4 | 6 | 55* | 0.6
COc1ccccc1N1CCN(Cc2ccc(Br)o2)CC1 | 54* | 0.1 | 11 | 93* | 0.5
COc1ccc(-c2cc3ccc(OCc4nn[nH]n4)cc3oc2=O)cc1OC | 59* | 0.7 | 5 | 32 | 0.4
CCOC(=O)c1ccc(NC(=S)N2CCSC2c2ccc(Br)cc2)cc1 (centres undefined) | · | · | 16 | · | ·
COC(=O)C1=C(C)N(C)C(=O)NC1c1ccc(O)c(OC)c1 (centres undefined) | · | · | 2 | · | ·
COc1ccccc1C(=O)Nc1ccc2c(c1)nc(CCNC(C)=O)n2C | -3 | 0.9 | 6 | 13 | 1
CCOc1ccc(C2CC(c3cccc(OC)c3)Nc3ncnn32)cc1 (centres undefined) | 95* | 0.2 | 10 | 79* | 0
Cc1cc(C)nc(N2CCCC(C(=O)Nc3nnc(C(C)C)s3)C2)n1 (centres undefined) | · | · | 4 | · | ·
